# Calls of active or inactive are those of the source. How the source made its calls, unless noted: active means hit-call score of the fitted dose curve at least 0.9, where 1 is the maximum; inactive means score below 0.9.
# Experiments:
# [1] = tested on: SERPINA7 (gene 6906); experiment: CCTE_GLTED_hTBG: CCTE's human Thyroxine-binding Globulin (TBG) Inhibition Assay, Great Lakes Toxicology and Ecology Division (GLTED) Lab (AID 2284343; active means hit-call score of the fitted dose curve at least 0.9, where 1 is the maximum;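 further: active chemicals lower fluorescence versus DMSO baseline by displacing probe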)
# Summary of the method: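 Measures how far test chemicals displace ANSA bound to purified human TBG. The read-out is fluorescence at 380 nm excitation and 475 nm emission, taken after 2 h of incubation.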
# [2] = CCTE_Deisenroth_H295R-HTRF_384WELL_ESTRADIOL: CCTE's H295R-HTRF Assay Evaluation of Estradiol Concentration, Deisenroth Lab (AID 2284361); conditions: actives raise or lower the signal
# Summary of the method: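 H295R cells exposed 48 h to chemicals at 0.001 - 100 uM final (nine points, triplicate); estradiol in conditioned medium measured by HTRF immunoassay, fitted bidirectionally versus DMSO. Viability by CellTiter-Glo on same plates.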
# [3] = CCTE_Deisenroth_H295R-HTRF_384WELL_TESTOSTERONE: CCTE's H295R-HTRF Assay Evaluation of Testosterone Concentration, Deisenroth Lab (AID 2284373); conditions: actives raise or lower the signal
# Summary of the method: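 Secreted testosterone was quantified by HTRF immunoassay of medium from human adrenocortical H295R cells after 48 h chemical exposure at 0.001–100 uM final. Gain or loss was fitted against DMSO. ATP-based viability was read on matched wells, five experimental replicates.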
# [4] = tested on: SRY-box transcription factor 17 (SOX17) Protein Expression, Deisenroth Lab, SOX17 (gene 64321); experiment: CCTE_Deisenroth_DEVTOX-GLR_legacy_Sox17: (Legacy) CCTE's DevTox GLR-Endo Assay Evaluation of SRY-box transcription factor 17 (SOX17) Protein Expression, Deisenroth Lab (AID 2284341); conditions: actives raise or lower the signal
# Summary of the method: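 RUES2-GLR human pluripotent cells differentiated toward endoderm for 48 h, dosed twice at 24 h intervals (1 nM–200 uM, 10 points). Imaging gives % SOX17+ cells (intensity >5x BMAD above pluripotent control median); bidirectional fit versus 0.2% DMSO.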
# [5] = tested on: SRY-box transcription factor 2 (SOX2) Protein Expression, Deisenroth Lab, SOX2 (gene 6657); experiment: CCTE_Deisenroth_DEVTOX-GLR_legacy_Sox2: (Legacy) CCTE's DevTox GLR-Endo Assay Evaluation of SRY-box transcription factor 2 (SOX2) Protein Expression, Deisenroth Lab (AID 2284346)
# Summary of the method: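 RUES2-GLR human pluripotent cells seeded 24 h, then differentiated 48 h in defined media with two chemical doses 24 h apart (10-point, 1 nM–200 uM). Fixed, nuclear-stained, imaged; % Sox2+ cells (>5x BMAD over endoderm control median), DMSO-subtracted, fitted upward.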
smiles,measurement,setting,value
O=C(O)Cn1c(=O)n(Cc2ccc(Br)cc2F)c(=O)c2ccc(Cl)cc21,AC50,[1],18.1 µM (active)
CC(=O)N1CCN(c2ccc(OC[C@H]3CO[C@](Cn4ccnc4)(c4ccc(Cl)cc4Cl)O3)cc2)CC1,outcome,[2],inactive
same,AC50,[3],0.947 µM (active)
OCCO,outcome,[4],inactive
same,outcome,[5],inactive
NC(=O)c1nc(-c2cccc(-c3cc(F)ccc3OCC(F)(F)C(F)(F)F)c2)n[nH]1,AC50,[1],3.35 µM (active)
CCCCCc1ccc(N)cc1,AC50,[1],29.9 µM (active)

# Reference: PubChem BioAssay (EPA / NIEHS)
